Only some compounds are listed: those with a hit (about 1.8% of all), similar ones and a draw of the others.
UBC13 inh: human UBC13 polyubiquitination inhibition; UBC13 polyubiquitin chain formation, TR-FRET; inhibition, % at 20 µM; actives 0.47% (n = 330,000); AID 485273; in the data active = inhibition above about 45%, passing the limit was not always enough
Neddyl block: cullin neddylation inhibition. P61081+Q13564. TR-FRET cullin neddylation, biochemical. calls only at 25 µM. actives 0.58% (n = 360,000); in the data active = inhibition above about 36%
MBD2 DNA inh: MBD2-methylated oligo binding inhibition; Q9UBB5; TR-FRET, MBD2 binding to methylated oligonucleotide; inhibition, % at 4.4 µM; actives 0.31% (n = 370,000); in the data active = inhibition above about 13%
UHRF1 binding: UHRF1 methyl-DNA binding inhibition; Q96T88; UHRF1 binding to methylated oligo, TR-FRET; inhibition, % at 4.4 µM; actives 0.75% (n = 370,000); in the data active = inhibition above about 21%;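 also: UHRF1 SRA domain binding a hemimethylated CpG hairpin DNA probe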
Target sequence (Q96T88 whole entry, looked up, the tested form may be a part): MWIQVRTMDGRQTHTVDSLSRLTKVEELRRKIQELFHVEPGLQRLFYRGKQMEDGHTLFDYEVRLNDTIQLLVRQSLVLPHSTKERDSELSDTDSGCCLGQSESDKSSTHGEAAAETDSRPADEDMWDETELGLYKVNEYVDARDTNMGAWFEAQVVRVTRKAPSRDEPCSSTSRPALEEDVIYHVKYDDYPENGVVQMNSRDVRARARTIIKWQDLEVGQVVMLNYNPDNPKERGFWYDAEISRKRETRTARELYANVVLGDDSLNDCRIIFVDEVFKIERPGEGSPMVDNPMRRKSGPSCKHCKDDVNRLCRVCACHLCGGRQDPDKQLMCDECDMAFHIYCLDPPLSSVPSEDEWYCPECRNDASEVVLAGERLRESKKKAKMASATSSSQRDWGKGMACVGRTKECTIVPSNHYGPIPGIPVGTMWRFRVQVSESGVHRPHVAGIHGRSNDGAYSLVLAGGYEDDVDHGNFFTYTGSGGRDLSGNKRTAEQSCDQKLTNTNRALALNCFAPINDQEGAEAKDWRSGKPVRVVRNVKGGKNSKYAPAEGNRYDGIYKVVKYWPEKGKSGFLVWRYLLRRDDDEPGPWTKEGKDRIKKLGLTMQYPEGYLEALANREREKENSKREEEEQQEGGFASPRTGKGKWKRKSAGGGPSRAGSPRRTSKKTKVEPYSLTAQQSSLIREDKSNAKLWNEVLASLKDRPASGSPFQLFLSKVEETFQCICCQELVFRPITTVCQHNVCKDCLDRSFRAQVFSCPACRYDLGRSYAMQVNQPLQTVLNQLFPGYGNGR
Casp3 UBC13 ctr: counter-screen for UBC13 inhibitors: human caspase-3 inhibition | inhibition, % at 20 µM | actives 4% (n = 1,400) | shares compounds with UBC13 inh | Recombinant caspase-3, Caspase-Glo 3/7 luminescence, 60 min | AID 488856;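 active = mean inhibition across replicates above about 26%, limit read from the data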
UBC13 confirm: confirmation of human UBC13 polyubiquitin inhibitors. shares compounds with UBC13 inh. UBC13 polyubiquitination, TR-FRET, biochemical. inhibition, % at 10 µM. actives 68% (n = 1,400). AID 488859; in the data active = inhibition above about 45%
Large screens that a line does not name were inactive (follow-up assays come after a bar, where shown).

CCCC(=O)N(CCN1CCOCC1)c1nc2c(C)cccc2s1	UBC13 inh 69 (no result: MBD2 DNA inh, UHRF1 binding) | Casp3 UBC13 ctr inactive | UBC13 confirm 73
c1ccc2c(C[C@@H]3CNCCN3CCCCC3CCCCC3)cccc2c1	UBC13 inh 73.9 | Casp3 UBC13 ctr inactive | UBC13 confirm 60.6
NCCCC[C@@H]1NC(=O)c2cc([N+](=O)[O-])cc(F)c2NCCCC[C@@H](C(N)=O)NC(=O)[C@H](CCC(N)=O)NC1=O	UBC13 inh 74 | Casp3 UBC13 ctr inactive | UBC13 confirm 56
O=C(CC1(O)C(=O)Nc2ccccc21)c1cccc(-n2cccc2)c1 (centres undefined)	none
COc1cc(/C(C)=N/NC(=O)c2ccc(CSc3nncn3C)cc2)cc(OC)c1OC	none
O=C1Nc2cc(C(=O)NCCCN3CCOCC3)ccc2S/C1=C/c1cccc(Cl)c1	UBC13 inh 57 | Casp3 UBC13 ctr inactive | UBC13 confirm 72
CCC(C)(C)c1ccc(OCCCC[n+]2ccc(C)cc2)c(C(C)(C)CC)c1	UBC13 inh 69 (no result: Neddyl block) | Casp3 UBC13 ctr inactive | UBC13 confirm 99
O=C(CN(Cc1cccs1)C(=O)c1csnn1)NC1CCCC1	none
Cc1ccc(NC(=O)CN(C)C(=O)c2ccc3[nH]c4c(c3c2)CC(C)CC4)cc1 (centres undefined)	UBC13 inh 66.2 | Casp3 UBC13 ctr inactive | UBC13 confirm 47.8
CC(C)C[C@H]1COc2cc(F)ccc2S(=O)(=O)N1C	none (no result: UBC13 inh, Neddyl block)
CCOc1cccc2sc(N(CCCN(C)C)C(=O)c3ccc(S(=O)(=O)N(C)Cc4ccccc4)cc3)nc12	UBC13 inh 76 | Casp3 UBC13 ctr inactive | UBC13 confirm 111
CCOC(=O)N1CCN(C(=O)c2ccc(CS(=O)Cc3ccccc3Cl)o2)CC1 (centres undefined)	none
C=CCn1c(SCC(=O)c2c(N)n(C)c(=O)n(C)c2=O)nnc1-c1ccccc1F	none
S=c1[nH]nc(-c2ccccc2)n1/N=C/C=C/c1ccco1	none
O=C(NCCO)c1ccc2c3n(nc2c1)-c1ccc(Cl)cc1CO3	none
CC(C)Cn1c(=O)c(C(=O)Nc2ccccc2S(N)(=O)=O)c(O)c2ccccc21	UBC13 inh 68.7 | Casp3 UBC13 ctr inactive | UBC13 confirm inactive
O=C(C[C@@H]1C/C=C\C[C@@H](NC(=O)OCC2c3ccccc3-c3ccccc32)C(=O)OCCNC1=O)N[C@@H](CO)Cc1ccccc1	none
C#CCOCCOCCOCCNc1nc(N2CCN(C(=O)CCCCCCCCCCNC(=O)[C@@H](CCC(=O)O)n3cc(CCCCCN)nn3)CC2)nc(N2CCN(C(=O)CCCCCCCCCCNC(=O)[C@H](CO)n3cc(CCCSC)nn3)CC2)n1	UBC13 inh 84.4 (no result: MBD2 DNA inh, UHRF1 binding) | Casp3 UBC13 ctr inactive | UBC13 confirm inactive
COc1cccc(/C=C/C(=O)OCC(=O)NCc2ccco2)c1OC	none
COc1ccc(-c2sc3ccccc3c2C#Cc2cncn2C)cc1	UBC13 inh 59 (not shown: Neddyl block) | Casp3 UBC13 ctr inactive | UBC13 confirm inactive
Cn1c(=O)c2c(ncn2Cc2ccc(Cl)cc2)n(C)c1=O	UBC13 inh 57 | Casp3 UBC13 ctr inactive | UBC13 confirm 53
COc1ccccc1NC(=O)c1c(N=Cc2ccccc2O)cnn1C	UBC13 inh 87 (no result: Neddyl block, MBD2 DNA inh, UHRF1 binding) | Casp3 UBC13 ctr inactive | UBC13 confirm 96
Cc1ccc(C(=O)NCc2ccc3c(c2)OCO3)c(C)c1	none
C#CCOCCOCCOCCNc1nc(N2CCN(C(=O)CCCCCCCCCCNC(=O)[C@@H](CCC(=O)O)n3cc(CCCCCN)nn3)CC2)nc(N2CCN(C(=O)CCCCCCCCCCNC(=O)[C@H](CO)n3cc(CCCCCN)nn3)CC2)n1	UBC13 inh 102.1 (no result: MBD2 DNA inh, UHRF1 binding) | Casp3 UBC13 ctr inactive | UBC13 confirm 73.6
CCN(CC)CCOC(=O)c1ccc(N/C=C(/C#N)c2nc(-c3cccc(OC)c3)cs2)cc1	UBC13 inh 98.6 | Casp3 UBC13 ctr inactive | UBC13 confirm inactive
C#CCOCCOCCOCCNc1nc(N2CCN(C(=O)C([C@@H](C)O)n3cc([C@@H](N)CCCCN)nn3)CC2)nc(N2CCN(C(=O)[C@H](CCCN=C(N)N)n3cc(C(N)[C@@H](C)CC)nn3)CC2)n1 (some centres undefined)	UBC13 inh 101.3 (no result: MBD2 DNA inh, UHRF1 binding) | Casp3 UBC13 ctr inactive | UBC13 confirm 110.9
CC(=O)c1ccc(OCCCC(=O)NNC(=O)c2ccccn2)cc1	UBC13 inh 76.1 | Casp3 UBC13 ctr inactive | UBC13 confirm 65.8
CN1CCN(C2CN(Cc3cn(Cc4cccc(C(F)(F)F)c4)nn3)S(=O)(=O)C2)CC1 (centres undefined)	none (no result: UBC13 inh)
Cn1c(SCC(=O)NCC2CCCO2)ncc(C(=O)Nc2ccc(F)cc2)c1=O (centres undefined)	UBC13 inh 59 | Casp3 UBC13 ctr 96 | UBC13 confirm 60
COc1ccc(C[C@H]2CN3C(=NC[C@@H]3Cc3ccccc3)N2CCNC(=O)CCC2CCCCC2)cc1	UBC13 inh 78 | Casp3 UBC13 ctr inactive | UBC13 confirm 69
COCc1ccc(C(=O)N2CCCC(C(=O)c3ccc(SC)cc3)C2)o1 (centres undefined)	none
NC(CO)C(=O)NNCc1ccc(O)c(O)c1O (centres undefined)	UBC13 inh 47.9 | Casp3 UBC13 ctr inactive | UBC13 confirm inactive
CCOC(=O)c1cnn(-c2c(Cc3ccccc3)c(C)nc3c(-c4ccccc4)c(C)nn23)c1N	none
Cn1c(SCC(=O)NCC2CCCO2)ncc(C(=O)Nc2ccc(Cl)cc2)c1=O (centres undefined)	UBC13 inh 58 | Casp3 UBC13 ctr 98 | UBC13 confirm 69
CCc1ccc(-c2cc(C(=O)N/N=C/c3ccccn3)[nH]n2)cc1	UBC13 inh 50 | Casp3 UBC13 ctr inactive | UBC13 confirm 54
C=CC[C@H](CC(=O)NCCO)C(=O)N[C@H](C)COC(=O)[C@@H](CC=C)Cc1ccc(F)cc1	none
COc1ccc(/C=C2/Sc3ccc(C(=O)NCCN4CCCCCC4)cc3NC2=O)cc1	UBC13 inh 67 | Casp3 UBC13 ctr inactive | UBC13 confirm 86
C#CCOCCOCCOCCNc1nc(N2CCN(C(=O)CCCCCCCCCCNC(=O)[C@@H](CCC(=O)O)n3cc(CCCCCN)nn3)CC2)nc(N2CCN(C(=O)CCCCCCCCCCNC(=O)[C@H](CCCCN)n3cc(C[C@@H](C)CC)nn3)CC2)n1	UBC13 inh 120.2 (no result: MBD2 DNA inh, UHRF1 binding) | Casp3 UBC13 ctr inactive | UBC13 confirm 124.2
Cc1ccc2ncccc2c1[N+](=O)[O-]	none
CN1CCN(C(=S)c2cn(Cc3ccccc3)c3ccccc23)CC1	none
O=C1c2cccc3cccc(c23)C(=O)N1Nc1ccccc1	UBC13 inh 52.2 | Casp3 UBC13 ctr inactive | UBC13 confirm inactive
COc1ccc2cc(C(N)=O)c(=Nc3ccccc3)oc2c1	none
CC1CCN(C(=O)C2CCN(c3ncnc4c3nc3n4CCCCC3)CC2)CC1	none
CSc1ccc(S(=O)(=O)NCC(=O)OCC(=O)NCCc2ccccc2)cc1[N+](=O)[O-]	none
Cc1cc(SCC(=O)Nc2ccccc2)n2ncc(-c3ccccc3)c2n1	none
CCOC(=O)Cn1cnc2c(nnn2-c2ccccc2)c1=O	none (no result: MBD2 DNA inh, UHRF1 binding)
CCC(=O)NC(=S)NNC(=O)c1ccc(OC)cc1	UBC13 inh 81 | Casp3 UBC13 ctr inactive | UBC13 confirm 86
Cc1cccc(NC(=O)CSc2nc3c([nH]c4ccccc43)c(=O)n2C)c1	none
COc1cc(C(=O)Nc2scc(-c3ccc(C)cc3)c2C(=O)O)cc(OC)c1OC	none (not shown: Neddyl block)
CCCn1c2ccccc2c2nc3ccccc3nc21	UBC13 inh 46.6 (not shown: Neddyl block) | Casp3 UBC13 ctr inactive | UBC13 confirm inactive
Cc1csc(NC(=O)c2cccnc2Cl)n1	none
C=CCNC(=O)c1sc(-c2ccccc2)nc1C	none
O=C1OCC(CO)(CO)N=C1NNc1ccc(Cl)c(Cl)c1	none

Screens from PubChem BioAssay.
